# From the supplement of paper PMC10849652
# Targets with a hit are over-represented here; the source holds about 8,800 in all. About 0.5% of all pairs of compound and target were hits. Values without a mark were called inactive.
# Legend:
# Experiment in all cases: log2 fold change, soluble protein after heating vs DMSO (PISA); higher = thermal stabilisation; K562 lysate, 10 uM; active = over 0.2 and 3.5 SD of the protein, either way, in both replicates (recomputed)
# nilotinib = compound: Cc1cn(-c2cc(NC(=O)c3ccc(C)c(Nc4nccc(-c5cccnc5)n4)c3)cc(C(F)(F)F)c2)cn1 [nilotinib]
# Method in brief: (§1)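 Soluble protein was defined as the supernatant remaining after 21,000xg for 90 min, following pooling of heated aliquots and adjustment to 0.5% NP-40 at 4°C. Before that, crude K562 extract at 1 mg/mL protein in PBS pH 7.4 with 1 mM MgCl2 was treated with 10 μM compound for 30 min and heated for 3 min across 48°C-58°C. Quantification used TMTpro 16plex LC-MS/MS with channel sums equalised, and values are log-two fold changes in thermal stability relative to solvent controls from duplicates.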
# [1] = compound: Cc1nc(Nc2n[nH]c3c2CN(C(=O)N[C@H](CN(C)C)c2ccccc2)C3(C)C)c2sccc2n1
# Method in brief: as §1
# dasatinib = compound: Cc1nc(Nc2ncc(C(=O)Nc3c(C)cccc3Cl)s2)cc(N2CCN(CCO)CC2)n1 [dasatinib]
# Method in brief: as §1
# [2] = compound: Cc1ncc(-c2ccnc(Nc3ccc(S(C)(=O)=O)cc3)n2)n1C(C)C
# Method in brief: as §1
# [3] = compound: Cn1cc(-c2ccc3c(c2)CCN3C(=O)Cc2cccc(C(F)(F)F)c2)c2c(N)ncnc21
# Method in brief: as §1
# quisinostat = compound: Cn1cc(CNCC2CCN(c3ncc(C(=O)NO)cn3)CC2)c2ccccc21 [quisinostat]
# Method in brief: as §1
# tipifarnib = compound: Cn1cncc1[C@@](N)(c1ccc(Cl)cc1)c1ccc2c(c1)c(-c1cccc(Cl)c1)cc(=O)n2C [tipifarnib]
# Method in brief: as §1
# [4] = compound: NC(=O)Nc1cc(-c2cccc(F)c2)sc1C(=O)N[C@H]1CCCNC1
# Method in brief: as §1
# [5] = compound: NC(=O)c1cnc(N[C@@H]2CCCC[C@@H]2N)nc1Nc1cccc(-n2nccn2)c1
# Method in brief: as §1
# [6] = compound: NC1(c2ccc(-c3nc4ccn5c(=O)[nH]nc5c4cc3-c3ccccc3)cc2)CCC1
# Method in brief: as §1
# [7] = compound: NCC(=O)Nc1ccc(-n2nc(C(F)(F)F)cc2-c2ccc3c(ccc4ccccc43)c2)cc1
# Method in brief: as §1
# vorinostat = compound: O=C(CCCCCCC(=O)Nc1ccccc1)NO [vorinostat]
# Method in brief: as §1
# silmitasertib = compound: O=C(O)c1ccc2c(c1)nc(Nc1cccc(Cl)c1)c1ccncc12 [silmitasertib]
# Method in brief: as §1
# [8] = compound: O=C1NC(=O)C(c2cnc3ccccn23)=C1c1cn2c3c(cc(F)cc13)CN(C(=O)N1CCCCC1)CC2
# Method in brief: as §1
# entospletinib = compound: c1cn2cc(-c3ccc4cn[nH]c4c3)nc(Nc3ccc(N4CCOCC4)cc3)c2n1 [entospletinib]
# Method in brief: as §1
# Sequence of UniProt Q96Q05 (Q96Q05 whole entry, looked up): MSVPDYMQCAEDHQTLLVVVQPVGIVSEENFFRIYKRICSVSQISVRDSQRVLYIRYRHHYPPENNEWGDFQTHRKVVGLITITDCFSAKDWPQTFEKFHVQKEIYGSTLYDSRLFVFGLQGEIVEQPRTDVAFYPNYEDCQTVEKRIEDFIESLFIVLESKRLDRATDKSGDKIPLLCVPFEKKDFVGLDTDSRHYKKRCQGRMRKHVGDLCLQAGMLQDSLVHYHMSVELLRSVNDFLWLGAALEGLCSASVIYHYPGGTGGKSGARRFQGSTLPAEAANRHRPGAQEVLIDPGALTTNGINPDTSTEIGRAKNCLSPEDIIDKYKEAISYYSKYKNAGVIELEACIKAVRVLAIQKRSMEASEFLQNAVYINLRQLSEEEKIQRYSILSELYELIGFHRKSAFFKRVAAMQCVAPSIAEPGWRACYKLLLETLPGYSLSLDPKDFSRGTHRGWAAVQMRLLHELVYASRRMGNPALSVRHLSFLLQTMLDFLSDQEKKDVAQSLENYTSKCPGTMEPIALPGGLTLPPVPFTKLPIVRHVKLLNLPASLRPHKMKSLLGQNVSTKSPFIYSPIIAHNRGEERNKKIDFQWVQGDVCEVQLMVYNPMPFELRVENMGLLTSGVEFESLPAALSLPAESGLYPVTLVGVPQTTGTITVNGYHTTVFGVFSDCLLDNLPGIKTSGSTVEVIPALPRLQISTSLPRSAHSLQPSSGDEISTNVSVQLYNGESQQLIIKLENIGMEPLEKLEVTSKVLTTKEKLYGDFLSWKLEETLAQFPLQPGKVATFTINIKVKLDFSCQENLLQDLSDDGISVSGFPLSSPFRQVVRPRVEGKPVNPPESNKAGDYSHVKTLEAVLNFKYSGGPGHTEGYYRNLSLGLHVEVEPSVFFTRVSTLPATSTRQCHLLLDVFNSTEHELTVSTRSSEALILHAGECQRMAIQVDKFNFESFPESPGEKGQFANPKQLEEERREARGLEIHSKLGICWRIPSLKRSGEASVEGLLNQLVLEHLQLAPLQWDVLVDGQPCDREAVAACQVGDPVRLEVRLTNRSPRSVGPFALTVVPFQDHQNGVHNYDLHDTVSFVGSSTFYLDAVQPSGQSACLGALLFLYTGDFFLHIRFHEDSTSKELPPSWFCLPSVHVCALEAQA
# Sequence of UniProt P68366 (P68366 whole entry, looked up): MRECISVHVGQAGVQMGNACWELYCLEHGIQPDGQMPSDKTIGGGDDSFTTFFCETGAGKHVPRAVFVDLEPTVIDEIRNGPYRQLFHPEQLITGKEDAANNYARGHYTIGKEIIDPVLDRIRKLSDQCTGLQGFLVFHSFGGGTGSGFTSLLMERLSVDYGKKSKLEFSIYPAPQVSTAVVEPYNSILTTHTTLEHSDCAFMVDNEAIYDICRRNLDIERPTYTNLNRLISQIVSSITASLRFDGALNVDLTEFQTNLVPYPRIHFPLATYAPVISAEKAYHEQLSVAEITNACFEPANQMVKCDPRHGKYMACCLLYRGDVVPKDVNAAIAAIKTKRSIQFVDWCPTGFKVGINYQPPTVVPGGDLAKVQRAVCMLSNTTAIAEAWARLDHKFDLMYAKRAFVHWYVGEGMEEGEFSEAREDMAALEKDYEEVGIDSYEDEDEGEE
# Sequence of UniProt P15923 (P15923 whole entry, looked up): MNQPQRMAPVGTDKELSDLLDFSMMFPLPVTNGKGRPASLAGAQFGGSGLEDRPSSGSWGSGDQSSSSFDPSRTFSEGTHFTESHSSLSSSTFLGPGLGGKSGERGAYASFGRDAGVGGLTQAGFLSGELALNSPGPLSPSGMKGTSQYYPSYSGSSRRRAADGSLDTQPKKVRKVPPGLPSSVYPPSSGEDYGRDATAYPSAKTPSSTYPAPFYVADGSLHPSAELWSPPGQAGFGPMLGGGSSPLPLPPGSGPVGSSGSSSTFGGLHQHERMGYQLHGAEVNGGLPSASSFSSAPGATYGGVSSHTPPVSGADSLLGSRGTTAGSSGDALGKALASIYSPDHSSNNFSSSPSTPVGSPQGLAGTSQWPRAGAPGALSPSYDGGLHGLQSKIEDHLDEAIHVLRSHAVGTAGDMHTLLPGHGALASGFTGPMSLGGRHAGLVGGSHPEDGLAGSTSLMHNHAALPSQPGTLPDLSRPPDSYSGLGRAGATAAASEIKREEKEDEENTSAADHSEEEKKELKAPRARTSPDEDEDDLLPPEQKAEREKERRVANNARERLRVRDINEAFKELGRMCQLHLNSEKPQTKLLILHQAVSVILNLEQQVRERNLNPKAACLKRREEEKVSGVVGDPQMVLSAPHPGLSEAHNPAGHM
# Sequence of UniProt Q6NXR4 (Q6NXR4 whole entry, looked up): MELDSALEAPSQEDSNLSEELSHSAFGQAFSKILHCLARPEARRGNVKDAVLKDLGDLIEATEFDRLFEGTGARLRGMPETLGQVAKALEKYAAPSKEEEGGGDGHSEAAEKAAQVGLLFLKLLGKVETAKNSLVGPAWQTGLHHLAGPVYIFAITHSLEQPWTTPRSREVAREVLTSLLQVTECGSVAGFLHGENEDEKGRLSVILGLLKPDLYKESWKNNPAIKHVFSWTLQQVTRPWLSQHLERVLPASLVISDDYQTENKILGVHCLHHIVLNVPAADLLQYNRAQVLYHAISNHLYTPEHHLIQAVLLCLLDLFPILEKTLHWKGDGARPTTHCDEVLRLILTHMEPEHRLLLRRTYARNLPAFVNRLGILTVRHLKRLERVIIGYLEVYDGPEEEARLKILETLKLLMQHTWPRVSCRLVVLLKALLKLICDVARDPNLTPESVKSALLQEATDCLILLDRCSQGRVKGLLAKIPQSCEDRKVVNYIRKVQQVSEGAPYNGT
# Sequence of UniProt Q0IIM8 (Q0IIM8 whole entry, looked up): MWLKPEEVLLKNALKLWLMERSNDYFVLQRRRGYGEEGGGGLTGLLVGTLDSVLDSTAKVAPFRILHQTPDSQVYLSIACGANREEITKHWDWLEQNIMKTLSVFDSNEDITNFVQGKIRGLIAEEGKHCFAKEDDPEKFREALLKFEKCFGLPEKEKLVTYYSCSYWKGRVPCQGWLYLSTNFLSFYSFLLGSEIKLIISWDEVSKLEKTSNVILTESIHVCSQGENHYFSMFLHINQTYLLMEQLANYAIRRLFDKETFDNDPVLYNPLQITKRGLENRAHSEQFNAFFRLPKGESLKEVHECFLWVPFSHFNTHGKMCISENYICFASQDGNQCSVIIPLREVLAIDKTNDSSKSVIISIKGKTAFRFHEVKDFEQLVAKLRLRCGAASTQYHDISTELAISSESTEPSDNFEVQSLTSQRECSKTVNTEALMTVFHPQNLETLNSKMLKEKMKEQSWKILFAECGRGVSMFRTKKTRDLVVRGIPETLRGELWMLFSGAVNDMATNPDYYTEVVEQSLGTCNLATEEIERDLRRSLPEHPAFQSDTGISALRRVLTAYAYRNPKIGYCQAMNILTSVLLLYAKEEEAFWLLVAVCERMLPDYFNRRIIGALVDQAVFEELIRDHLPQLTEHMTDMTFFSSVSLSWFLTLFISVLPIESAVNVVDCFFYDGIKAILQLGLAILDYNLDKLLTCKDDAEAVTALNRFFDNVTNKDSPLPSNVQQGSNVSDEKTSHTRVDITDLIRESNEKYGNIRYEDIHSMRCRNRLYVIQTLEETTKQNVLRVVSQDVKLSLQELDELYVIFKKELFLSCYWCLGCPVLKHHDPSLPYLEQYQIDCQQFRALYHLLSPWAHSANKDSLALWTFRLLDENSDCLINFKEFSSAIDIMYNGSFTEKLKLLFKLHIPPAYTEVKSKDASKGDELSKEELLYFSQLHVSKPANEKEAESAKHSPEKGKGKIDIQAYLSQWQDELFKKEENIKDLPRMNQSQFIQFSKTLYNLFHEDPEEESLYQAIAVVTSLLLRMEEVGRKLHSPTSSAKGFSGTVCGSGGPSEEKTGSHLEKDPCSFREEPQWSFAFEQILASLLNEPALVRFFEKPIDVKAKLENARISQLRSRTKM
# Sequence of UniProt Q96F44 (Q96F44 whole entry, looked up): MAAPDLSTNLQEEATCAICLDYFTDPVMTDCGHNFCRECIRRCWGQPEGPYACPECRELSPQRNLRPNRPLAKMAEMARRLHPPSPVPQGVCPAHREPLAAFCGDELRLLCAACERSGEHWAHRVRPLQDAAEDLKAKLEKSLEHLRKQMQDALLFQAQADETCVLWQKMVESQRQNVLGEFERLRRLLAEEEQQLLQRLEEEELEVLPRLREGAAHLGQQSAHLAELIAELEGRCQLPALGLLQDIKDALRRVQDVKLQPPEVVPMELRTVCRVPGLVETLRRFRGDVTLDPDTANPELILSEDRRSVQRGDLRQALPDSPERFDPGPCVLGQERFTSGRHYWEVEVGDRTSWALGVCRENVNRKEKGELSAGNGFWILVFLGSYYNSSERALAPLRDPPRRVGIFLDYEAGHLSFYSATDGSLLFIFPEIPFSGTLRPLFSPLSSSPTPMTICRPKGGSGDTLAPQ
# Sequence of UniProt Q5BJF2 (Q5BJF2 whole entry, looked up): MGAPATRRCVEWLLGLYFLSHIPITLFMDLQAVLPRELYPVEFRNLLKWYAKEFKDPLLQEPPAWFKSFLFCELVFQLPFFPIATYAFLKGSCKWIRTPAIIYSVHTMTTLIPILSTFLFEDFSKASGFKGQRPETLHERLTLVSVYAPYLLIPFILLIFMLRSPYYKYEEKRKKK
# Sequence of UniProt Q9NUJ3 (Q9NUJ3 whole entry, looked up): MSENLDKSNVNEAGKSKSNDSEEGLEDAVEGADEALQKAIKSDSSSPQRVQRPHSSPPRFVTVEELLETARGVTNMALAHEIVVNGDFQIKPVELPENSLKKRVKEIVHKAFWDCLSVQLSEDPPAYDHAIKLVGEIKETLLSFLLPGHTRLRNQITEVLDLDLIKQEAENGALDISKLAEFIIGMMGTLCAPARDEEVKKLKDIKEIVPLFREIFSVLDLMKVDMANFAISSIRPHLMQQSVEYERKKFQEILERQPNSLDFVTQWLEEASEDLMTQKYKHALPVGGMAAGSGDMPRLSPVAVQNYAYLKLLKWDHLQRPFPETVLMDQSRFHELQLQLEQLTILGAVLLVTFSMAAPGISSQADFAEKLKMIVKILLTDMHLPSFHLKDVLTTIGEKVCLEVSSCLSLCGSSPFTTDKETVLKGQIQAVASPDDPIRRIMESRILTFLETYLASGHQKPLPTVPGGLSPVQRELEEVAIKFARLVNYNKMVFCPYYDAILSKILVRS
Target,log2 fold change (nilotinib),log2 fold change [1],log2 fold change (dasatinib),log2 fold change [2],log2 fold change [3],log2 fold change (quisinostat),log2 fold change (tipifarnib),log2 fold change [4],log2 fold change [5],log2 fold change [6],log2 fold change [7],log2 fold change (vorinostat),log2 fold change (silmitasertib),log2 fold change [8],log2 fold change (entospletinib)
TBC1D8B (UniProt Q0IIM8),0.021,-0.035,0.01,0.015,-0.042,-0.061,0.036,0.034,-0.042,-0.034,0.036,0.147,-0.037,0.011,0.131
TMEM263 (UniProt Q8WUH6),0.151,0.153,-0.134,-0.079,0.011,0.021,-0.512 (active),0.063,-0.021,-0.154,0.053,0.289,-0.15,-0.113,-0.034
TESC (UniProt Q96BS2),0.031,-0.025,0.053,0.05,0.02,0.012,0.012,-0.036,-0.035,0.049,-0.036,0.058,0.103,-0.014,-0.111
TUBA4A (UniProt P68366),0.036,-0.024,-0.09,-0.009,0.02,-0.024,-0.012,0.034,0.022,-0.003,0.066,-0.736 (active),0.077,0.051,-0.045
TNKS (UniProt O95271),-0.053,-0.016,0.081,0.04,-0.051,-0.021,0.103,0.032,0.088,0.028,-0.009,-0.1,0.06,-0.001,-0.085
TMPO (UniProt P42167),-0.033,-0.003,0.008,-0.042,-0.016,0.061,-0.034,0.009,-0.011,0.007,0.021,0.104,0.012,-0.032,-0.031
TOE1 (UniProt Q96GM8),-0.039,-0.012,0.016,0.04,0.015,-0.036,0.006,0.023,-0.013,-0.01,-0.003,-0.359 (active),0.041,0.002,0.043
TUBA1C (UniProt Q9BQE3),-0.001,0.021,-0.017,0.006,0.018,-0.038,-0.007,0.014,-0.006,-0.052,0.019,-0.256 (active),0.013,0.006,-0.014
TBC1D23 (UniProt Q9NUY8),0.013,-0.018,-0.001,-0.005,-0.021,-0.028,0.018,0.01,-0.032,-0.004,0.031,-0.252 (active),-0.023,-0.001,0
TPM3 (UniProt P06753),0.014,-0.033,0.023,0.028,-0.012,0.046,0.033,-0.042,-0.02,0.034,0.004,0.112,0.012,-0.004,0.008
UBE2D1 (UniProt P51668),0.259 (active),-0.093,-0.1,-0.064,0.033,0.108,-0.065,-0.06,-0.066,0.029,-0.01,0.088,-0.101,-0.001,0.056
TBC1D2B (UniProt Q9UPU7),-0.019,0.038,-0.008,-0.07,0.055,0.007,-0.087,0.007,-0.021,0.006,-0.007,-0.249 (active),0.049,-0.047,-0.061
TPM3 isoform 2 (UniProt P06753),-0.048,0.019,0.012,-0.005,0.014,0.14,0.06,-0.024,-0.003,0.047,-0.032,0.048,0.011,-0.047,-0.029
TUBGCP3 (UniProt Q96CW5),-0.031,0.029,-0.038,0.043,0.038,-0.083,-0.023,0.009,0.002,0.012,-0.014,-0.459 (active),-0.014,0.019,-0.003
TRIM11 (UniProt Q96F44),-0.019,0.053,-0.021,0.055,0.023,-0.104,-0.015,-0.019,-0.004,-0.023,0.018,-0.222 (active),0.046,-0.035,-0.045
UBE2L6 (UniProt O14933),0.038,-0.139,-0.018,0.036,-0.055,0.024,0.043,-0.032,-0.002,-0.096,-0.071,-0.477 (active),0.037,0,-0.011
TCP11L1 (UniProt Q9NUJ3),0.062,-0.114,-0.034,-0.035,0.01,-0.055,-0.003,0.051,-0.022,0.028,0,-0.317 (active),-0.043,0.006,0.019
TRIM23 (UniProt P36406),0.107,-0.004,-0.005,-0.046,0.136,-0.044,0.023,0.005,0.072,0.037,0.064,0.073,-0.03,-0.02,-0.032

Target,log2 fold change (nilotinib),log2 fold change [1],log2 fold change (dasatinib),log2 fold change [2],log2 fold change [3],log2 fold change (quisinostat),log2 fold change (tipifarnib),log2 fold change [4],log2 fold change [5],log2 fold change [6],log2 fold change [7],log2 fold change (vorinostat),log2 fold change (silmitasertib),log2 fold change [8],log2 fold change (entospletinib)
UBR5 (UniProt O95071),0.006,0.027,-0.028,-0.019,0.019,-0.059,-0.02,0.005,0.013,-0.009,0.009,-0.234 (active),0.011,-0.011,-0.006
TCF3 (UniProt P15923),0.028,-0.118,-0.018,-0.057,-0.139,0.006,-0.245,0.055,-0.019,-0.003,-0.007,-0.141,-0.031,0,-0.03
TMEM70 (UniProt Q9BUB7),-0.05,-0.046,-0.065,0.023,-0.003,-0.206,-0.007,0.02,0.009,-0.001,-0.081,0.122,0.017,-0.108,0.015
TRAPPC9 isoform 2 (UniProt Q96Q05),0.034,0.005,-0.051,-0.011,0.068,-0.07,0.026,0,-0.011,-0.073,0.005,-0.375 (active),0.046,0,-0.049
TPP2 (UniProt Q5VZU9),0.066,0.035,-0.194,-0.015,0.036,0.084,-0.001,0.107,-0.006,-0.039,-0.125,-0.173,0.044,0.002,0.109
TJP1 isoform 2 (UniProt Q07157),-0.003,0.004,0.036,0.006,-0.013,-0.011,-0.005,-0.019,0.022,-0.041,0.029,0.041,-0.035,-0.023,-0.043
TMEM97 (UniProt Q5BJF2),0.098,0.053,0.018,0.124,-0.005,0.046,0.057,0.011,-0.034,0.023,-0.016,0.152,-0.039,0.071,0.004
TRIM44 (UniProt Q96DX7),-0.016,0.001,0.073,-0.036,-0.008,0.035,0.006,0.023,-0.011,0.044,0.024,-0.031,0.062,-0.015,-0.051
TGOLN2 isoform 7 (UniProt O43493),-0.059,-0.004,0.023,0.021,0.033,-0.029,-0.087,0.014,0.019,0.008,-0.02,0.089,0.055,-0.047,-0.019
TUBB2A (UniProt Q13885),-0.005,-0.002,-0.049,-0.02,-0.001,-0.035,0.009,0.043,0.003,0.007,0.034,-0.759 (active),0.016,-0.004,-0.012
TTI2 (UniProt Q6NXR4),0.022,0.029,-0.051,0.044,0.01,-0.009,-0.018,-0.003,0.049,-0.013,0.05,-0.303 (active),0.015,0.034,0.005
TTLL12 (UniProt Q14166),0.015,-0.012,-0.028,-0.027,-0.006,-0.015,0.008,0.067,0.001,-0.013,-0.021,-0.426 (active),0.092,0.02,0.049
UBE3B (UniProt Q7Z3V4),0.041,-0.006,0.055,-0.011,0.053,-0.077,-0.102,0.041,0.14,-0.026,0.117,-0.838 (active),0.061,0.007,0.115
UBP1 (UniProt Q9NZI7),-0.019,-0.039,0.008,0.05,0.002,-0.125,-0.084,0.01,0.008,-0.058,-0.002,-0.182,0.008,-0.01,-0.002
TUBB3 (UniProt Q13509),0.029,-0.028,-0.027,-0.003,0.024,-0.004,-0.013,0.039,0.006,0.006,-0.012,-0.688 (active),0.04,0.006,-0.002
TRAPPC6A isoform 2 (UniProt O75865),0.015,-0.09,-0.026,0.02,-0.058,0.006,0.048,-0.048,-0.008,0.076,-0.048,-0.038,0.013,-0.002,-0.157
TMPO (UniProt P42166),0.05,-0.178,-0.069,-0.036,0.029,-0.041,-0.018,0.035,0.031,-0.006,0.037,-0.569 (active),-0.057,0.009,-0.029
UBR3 isoform 4 (UniProt Q6ZT12),0.003,-0.033,-0.026,-0.005,0.014,-0.069,-0.009,0.036,-0.032,-0.039,-0.011,-0.43 (active),0.023,-0.005,-0.003
